TDP-43 yeast inh – qHTS of TDP-43 Inhibitors. TDP-43 expressing yeast growth rescue, BacTiter-Glo, 24 h. Potency, µM (doses to about 46.1 µM), inactives show top-dose growth rescue (activation), hits mostly activators. actives 1.8% (n = 410,000); further: potency means the concentration at half of the fitted maximal effect; % of control where 0% means no effect; nearly all actives have a fitted effect of over 50% in size
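In this qHTS, compounds that restore growth of yeast expressing TDP-43 appear as activators. Cells (OD600=0.02, galactose medium, raffinose-pregrown) are incubated with compound 24 hr at 30 deg C and growth is quantified by BacTiter-Glo.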
FUS suppressor – qHTS for Suppressors of FUS Proteinopathy: Primary screen using FUS-linked yeast assay; S. cerevisiae FUS-expressing, growth rescue, OD600, 24 h; Potency, µM (highest dose often 76.6 µM), hits mostly activators; AID 1347120, 2019; actives 0.24% (n = 390,000);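 further: potency means the concentration at half of the fitted maximal effect; plate controls were DMSO vehicle for no effect and reference control for full effect; nearly all actives have a fitted effect of over 55% in size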
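Galactose (2%) drives FUS expression in yeast precultured in raffinose; seeding density OD 0.005. Test compounds incubated 24hr at 30C and 99% humidity before absorbance at 600 nm was measured.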
Abeta rescue – qHTS for compounds that reverse cellular toxicity of Amyloid beta (A-beta) peptide in yeast: Primary Screen. yeast expressing A-beta42, growth rescue, OD600, 48 h; response scale: 0% DMSO, 100% iron-clioquinol control. Potency, µM (series often up to 46.1 µM), hits mostly activators. actives 0.063% (n = 410,000); further: potency means the concentration at half of the fitted maximal effect; nearly all actives have a fitted effect of over 55% in size
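Yeast growth medium received pinned compounds, then yeast cells expressing toxic A-beta were added; plates incubated at 30 C for 48 hr. Growth read as absorbance at 600 nm, normalized to DMSO and equimolar FeCl3 plus clioquinol controls.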
Akt phos inh – HTS Assay for Inhibitors of Akt Phophorylation: Primary Screen; AID 651550, 2012; actives 0.32% (n = 360,000); activity change, % for hits at 50 µM; Neuro2A IGF-stimulated pAkt S473 HTRF, 20 min; active compounds read low; in the data active means activity change below about -80%; inconclusive means mostly about -51% to -80%; further: on the % scale 0 is the no-effect control and ±100 the full control effect
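Neuro2A cells (4,500/well, DMEM with 0.5% FBS) were treated with compound at a single 50 µM final concentration, stimulated with 6 nM IGF for 20 min at 37 °C, and lysed. Phospho-Akt Ser473 was read by HTRF as 665/615 ratio ×10^4.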
aSyn rescue – qHTS of alpha-syn Inhibitors; Yeast expressing alpha-synuclein, growth rescue, BacTiter-Glo, 24 h; Potency, µM (series often up to 46.1 µM), for the others: at the highest dose growth rescue (activation), usual class: activators; actives 0.14% (n = 370,000); further: potency means the concentration at half of the fitted maximal effect; % of control where 0% means no effect; nearly all actives have a fitted effect of over 65% in size
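Rescue of yeast growth: cells expressing toxic alpha-synuclein, induced in galactose at OD600 0.02, incubated with compound 24 h at 30 C. ATP luminescence quantified growth; inhibitors of toxicity appear as activators.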
Starred values were filed as active, the others as inactive; [ ] = remark or other dose. Hits are enriched below; roughly 2.3% of the tested compounds scored in any of these assays. Unless noted, the call rests on the fitted dose curve; in most records, active means well fitted curve in the direction sought with a large enough effect; inconclusive means small, poorly fitted or top-dose-only effect, or another doubt; inactive means no such curve, though single readings can be large; an effect the other way counts as inactive or inconclusive.

Screening Cc1ccc(CNc2nccn(-c3cc(C)cc(C)c3)c2=O)cc1 returned TDP-43 yeast inh inconclusive, FUS suppressor inactive and Abeta rescue inactive.
Screening Nc1ccc(N2CCN(c3ccc(Cl)c(Cl)c3)CC2)cc1 returned TDP-43 yeast inh 8.91µM*, Abeta rescue inactive, Akt phos inh inactive and aSyn rescue 12.4%.
Screening O=C(COC(=O)/C=C/c1ccco1)NCCc1ccccc1 returned TDP-43 yeast inh 15.8µM*, FUS suppressor inactive, Abeta rescue inactive, Akt phos inh inactive and aSyn rescue 3.3%.
Cc1csc(NC(=O)C(Cc2ccccc2)n2cccc2)n1 (configuration not stated) was read as TDP-43 yeast inh 12.6µM*, FUS suppressor inactive, Abeta rescue inconclusive, Akt phos inh inactive and aSyn rescue -8.3%.
Cc1ccc(C)c(N2CCN(C(=O)c3cccc(-n4c(C)nc5cccnc54)c3)CC2)c1 was read as TDP-43 yeast inh 19.7%, FUS suppressor inconclusive and Abeta rescue inactive.
Screening Cc1cccc(C)c1OCC(=O)Nc1ccc2c(c1)OCCO2 returned TDP-43 yeast inh 14.1µM*, FUS suppressor inactive, Abeta rescue inactive, Akt phos inh inactive and aSyn rescue 0.0%.
`O=[N+]([O-])c1ccc2[nH]nc(-c3ccccc3)c2c1` gave TDP-43 yeast inh 5.62µM*, Abeta rescue inactive, Akt phos inh inactive and aSyn rescue -6.6%.
COCc1cccc(C2=CC(=O)C[C@H](c3ccc(F)cc3)C2)c1 was read as TDP-43 yeast inh inconclusive, FUS suppressor inactive, Abeta rescue inactive, Akt phos inh inactive and aSyn rescue -0.5%.
`CCOc1ccc(CC(=O)NCCc2sc(-c3cccc(F)c3)nc2C)cc1` gave TDP-43 yeast inh inconclusive, FUS suppressor inactive and Abeta rescue inactive.
c1ccc2c(NC3CCCC3)nnc(NC3CCCC3)c2c1 was read as TDP-43 yeast inh 23.1%, FUS suppressor inactive, Abeta rescue inactive, Akt phos inh inactive and aSyn rescue 0.7%.
Screening O=C1C=C(c2cccc(Cl)c2)C[C@@H](c2ccc(Cl)cc2)C1 returned TDP-43 yeast inh 0.0%, FUS suppressor inconclusive, Abeta rescue inactive, Akt phos inh inactive and aSyn rescue 3.0%.
Cc1cc(C)nc(/N=c2/ssnc2Cl)c1 was read as TDP-43 yeast inh 2.82µM*, Abeta rescue inactive, Akt phos inh inactive and aSyn rescue -65.3%.
For COc1ccc(NC(=O)Cn2c(=O)oc3cc(S(=O)(=O)NC(C)C)ccc32)cc1OC the results were TDP-43 yeast inh -18.6%, FUS suppressor inactive and Abeta rescue inactive.
`Brc1ccc(CSc2nnc(Cc3c[nH]c4ccccc34)o2)cc1` gave TDP-43 yeast inh 8.91µM*, Abeta rescue inactive, Akt phos inh inactive and aSyn rescue -0.1%.
`CCOC(=O)C1CCCN(Cc2nc(N)nc(Nc3ccccc3)n2)C1` (configuration not stated) gave TDP-43 yeast inh -0.2%, FUS suppressor inactive, Abeta rescue inactive, Akt phos inh -96.0%* and aSyn rescue 5.3%.
COc1ccccc1N1CCN(C(=O)c2ccc(-c3ccc(Cl)cc3)o2)CC1 was read as TDP-43 yeast inh 15.8µM*, FUS suppressor inconclusive, Abeta rescue inactive, Akt phos inh inactive and aSyn rescue 3.4%.
`O=S(=O)(c1ccc(Cl)cc1)N1CCN(c2nc(-c3ccc(F)cc3)nc3cc(Cl)ccc23)CC1` gave aSyn rescue -3.3%.
Screening O=C1C(=Cc2ccco2)C(=O)c2ccccc21 returned TDP-43 yeast inh 22.4µM*, Abeta rescue inactive, Akt phos inh inactive and aSyn rescue 13.1%.
Screening CCOc1ccc(CCNC(=O)c2cn(CC)c3ccc(S(=O)(=O)N4CCc5ccccc5C4)cc3c2=O)cc1OCC returned TDP-43 yeast inh -8.6%, FUS suppressor inconclusive and Abeta rescue inactive.
`O=[N+]([O-])c1ccc(N2CCN(Cc3ccccc3)CC2)c2c1no[n+]2[O-]` gave TDP-43 yeast inh 35.5µM*, FUS suppressor inactive, Abeta rescue inactive, Akt phos inh inactive and aSyn rescue 13.5%.
`CC(C)Oc1ccc(C(=O)O)c(C(=O)O)c1` gave TDP-43 yeast inh -19.8%, FUS suppressor inactive, Abeta rescue inactive, Akt phos inh inactive and aSyn rescue 0.7%.
CC(=O)Nc1ccc2c(c1)C(=O)N(c1cccc3ccccc13)C2=O was read as TDP-43 yeast inh 9.5%, FUS suppressor inactive, Abeta rescue inactive, Akt phos inh inactive and aSyn rescue -10.8%.
For COc1ccccc1CNc1ncnc2c1cnn2-c1ccccc1 the results were TDP-43 yeast inh 15.8µM*, FUS suppressor inactive, Abeta rescue inactive, Akt phos inh inactive and aSyn rescue -0.4%.
Screening CC(=O)NC1CC2CCCC(C1)N2S(=O)(=O)c1cccc(F)c1 (configuration not stated) returned TDP-43 yeast inh -4.8%, FUS suppressor 31.6µM*, Abeta rescue inactive, Akt phos inh inactive and aSyn rescue -0.7%.
For O=C(CSc1oc(-c2ccco2)nc1S(=O)(=O)c1ccc(F)cc1)NCC1CCCO1 (configuration not stated) the results were TDP-43 yeast inh -24.8%, FUS suppressor inconclusive, Abeta rescue inactive, Akt phos inh inactive and aSyn rescue -5.1%.
`C(=N\Nc1nc(-c2ccccn2)nc2ccccc12)/c1ccccc1` gave Akt phos inh inactive and aSyn rescue 12.6µM*.
`CCOc1ccccc1NC(=O)Nc1nnc(N2CCCCCC2)s1` gave TDP-43 yeast inh 0.0%[9.22 µM], FUS suppressor inactive and Abeta rescue inactive.
Screening CCc1c(-c2ccccc2)nc2ccccc2c1C(=O)NCc1ccc(C)cc1 returned TDP-43 yeast inh 35.5µM*, FUS suppressor inconclusive and Abeta rescue inactive.
For CC(C)CC(=O)O/N=C1\C(=O)N(c2ccccc2)c2ccccc21 the results were TDP-43 yeast inh -13.7%, FUS suppressor inactive, Abeta rescue inactive, Akt phos inh inactive and aSyn rescue 1.4%.

Screening data deposited in PubChem by National Center for Advancing Translational Sciences (NCATS).
